The values that follow come from PubChem BioAssay (Tox21).

Calls of active or inactive are those of the source. Entries that show only a call come without a potency. The call rests on the fitted dose curve.

Muscarinic acetylcholine receptor M1 (Homo sapiens), sequence (P11229 whole entry, looked up): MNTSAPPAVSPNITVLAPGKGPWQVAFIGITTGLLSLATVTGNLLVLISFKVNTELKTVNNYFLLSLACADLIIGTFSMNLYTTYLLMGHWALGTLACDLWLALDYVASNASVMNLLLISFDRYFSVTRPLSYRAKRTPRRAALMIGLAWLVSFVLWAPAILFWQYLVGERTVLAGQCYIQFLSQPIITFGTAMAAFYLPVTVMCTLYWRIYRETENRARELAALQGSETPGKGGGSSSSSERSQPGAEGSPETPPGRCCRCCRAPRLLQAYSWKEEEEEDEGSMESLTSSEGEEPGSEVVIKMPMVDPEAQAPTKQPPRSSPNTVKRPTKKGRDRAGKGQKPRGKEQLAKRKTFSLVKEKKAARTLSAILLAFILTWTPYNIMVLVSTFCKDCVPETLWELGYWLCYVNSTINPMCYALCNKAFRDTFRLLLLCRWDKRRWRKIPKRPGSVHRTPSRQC

This assay addresses Muscarinic acetylcholine receptor M1 (Homo sapiens) (UniProt P11229). Put plainly: Cholinergic receptor muscarinic 1 (CHRM1) small molecule agonists, cell-based qHTS assay (AID 1963589). Further: nearly all actives have a fitted effect of over 35% in size. Particulars: CHRM1-CHO cells, agonist mode, calcium flux fluorescence; series mostly up to 76.8 µM. The text has this:
National Center for Advancing Translational Sciences [NCATS]
Division of Preclinical Innovation [DPI]
U.S. Environmental Protection Agency [EPA]
National Institutes of Environmental Health Sciences [NIEHS]
National Toxicology Program [NTP]
U.S. Food and Drug Administration [FDA]
The CHRM1 is a muscarinic receptor. This receptor plays a crucial role in learning and memory processes and has long been identified as a promising therapeutic target for the improvement of cognitive decline in Alzheimer's disease (AD). The CHRM1-CHO cell line stably expressing human muscarinic acetylcholine receptor M1 (CHRM1) can be used for screening agonists and antagonists of interactions between CHRM1 and its ligands. The CHRM1-CHO Calcium Flux Assay is a homogeneous fluorescence-based assay for detecting the intracellular calcium level using FDSS kinetic plate reader system.
CHRM1-CHO cells were dispensed at 1000 cells/3uL/well in 1536-well black-clear bottom plates using a Multidrop Dispenser. After the assay plates were incubated at a 37 C/5% CO2 incubator for 18 h, 3 uL of Dye Loading Buffer was transferred to the assay plate by a Flying Reagent Dispenser. The assay plates were incubated at 37 C for 1h. For agonist mode, 23 nL of compounds dissolved in DMSO, positive controls or DMSO only was transferred to the assay plate by a pin tool. […] Each test compound was measured at 15 concentrations in three independent runs.
For orientation: In qHTS, concentration-response curves come from the screen itself.
Turning to `C/C=C(C)/C=C/C=C(C)C`, the Potency entry was “inactive”. `Oc1ccc(O)cc1`: the Potency result is “inactive”.

Consider `CCN(CCN)c1cccc(C)c1`, for which the Potency entry was “inactive”. Turning to `CCCCOCCOCCO`, the Potency entry is “inactive”. As for `COC(=O)C1CCC(C(=O)OC)CC1` (stereo not given), the Potency entry was “inactive”. As to `CCCCCCCC=O`, the Potency entry was “inactive”. The same measure for `C=CC(C)(CCC=C(C)C)OC(C)=O` (stereo not given): “inactive”; for `O=S1(=O)CCCO1`: “inactive”. In the case of `C=CC(=O)OCCC(=O)O`, the Potency entry was “inactive”. Consider `CC(C)(CO)CO`, for which the Potency entry was “inactive”. As for `NC1CCCCC1`, the Potency result is “inactive”. The same measure for `CC/C=C(\C(=O)N[C@@H]1C(=O)N2C(C(=O)OCOC(=O)C(C)(C)C)=C(COC(N)=O)CS[C@H]12)c1csc(N)n1`: “inactive”. In the case of `Cc1ccc2c(c1)C(=O)OC2=O` it was “inactive”; in that of `CCCCCCCCCCCCO`, “inactive”. On to `CCCCOCCO`, for which the Potency result is “inactive”.

For `C=C(C)C(=O)OCC(CC)(COC(=O)C(=C)C)COC(=O)C(=C)C`, the Potency result is “inactive”. For `O=NO`, the Potency entry is “inactive”.

As for `Nc1ccc(S(=O)(=O)c2ccc(N)cc2)cc1`, the Potency result is “inactive”. With `CCCCCCCCCCCO`, the Potency entry was “inactive”.

With `C=C(C)C(=O)OCCCCCCCCCCCC`, the Potency entry was “inactive”. For `CCCOC(=O)NCCCN(C)C`, the Potency result is “inactive”.

As to `CCCCCCCCCCC=CC1CC(=O)OC1=O` (stereo not given), the Potency result is “inactive”. Consider `Nc1ncnc2nc[nH]c12`, for which the Potency result was “inactive”. As to `CC(C)(CO)COC(=O)C(C)(C)CO`, the Potency entry was “inactive”.

Consider `CCn1cc(C(=O)O)c(=O)c2ccc(C)nc21`, for which the Potency entry is “inactive”. Take `C1CCCNCC1`: the Potency result was “inactive”. For `O=C(O)c1ccccc1Nc1cccc(C(F)(F)F)c1`, the Potency result was “inactive”.

With `C=C(C)CC(C)(C)C`, the Potency result was “inactive”. For `Cc1cccc(C(=O)O)c1`, the Potency entry was “inactive”.

For `N[C@@H](Cc1cc(I)c(Oc2cc(I)c(O)c(I)c2)c(I)c1)C(=O)O`, the Potency result is “inactive”. In the case of `COCCOCCOCCO`, the Potency result is “inactive”.

Turning to `O=[N+]([O-])c1ccccc1C(F)(F)F`, the Potency entry was “inactive”. On to `O=C(Oc1ccccc1)c1ccccc1O`, for which the Potency entry is “inactive”. As to `Cc1cccc(O)c1C`, the Potency entry was “inactive”. `c1ccc2c(c1)Cc1ccccc1-2`: the Potency entry is “inactive”. For `O=Nc1ccc(O)cc1`, the Potency result is “inactive”. In the case of `c1ccc(Nc2ccccc2)cc1` it was “inactive”; in that of `c1cc(-c2ccncc2)ccn1`, “inactive”; in that of `OCC(O)CS` (stereo not given), “inactive”. Turning to `CCn1c2ccccc2c2cc(N)ccc21`, the Potency entry is “inactive”.
